Source: PubChem
Most compounds without a hit are left out; they make up all but 4.1% or so of the library.
CSC inhib: cancer stem cell inhibition. AID 2717. 300,000 tested, 1.1% active. cancer stem cell-like cells viability, luminescence. inhibition, % at 7.5 µM; in the data active means inhibition above about 75%; inconclusive means no clear call, values can overlap the other calls; tested in HMLE shEcad cells
Beta cell apopt: blocks beta cell apoptosis; INS-1E cytokine-induced death, ATP luminescence, 48 h; percent of positive-control rescue, neutral wells zero; protection from apoptosis, % (concentration not given with the values); 300,000 tested, 0.8% active; AID 435005;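 active means Every replicate reaches about 75%, or at least half do and their mean reaches it too, limit read from the data; inconclusive means At least half of replicates reach the limit but their mean does not; inactive means Under half of replicates reach the limit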;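 further: higher means more ATP so stronger rescue from cytokine killing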
Mdm2-MdmX inh: inhibitors of human Mdm2/MdmX interaction. O15151+Q00987. SaOS-2 split-luciferase Mdm2/MdmX complementation, luminescence. inhibition, % at 8 µM. 330,000 tested, 3% active;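 active means inhibition of at least 50% at 8 µM in the primary screen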
Target sequence (O15151 whole entry, looked up): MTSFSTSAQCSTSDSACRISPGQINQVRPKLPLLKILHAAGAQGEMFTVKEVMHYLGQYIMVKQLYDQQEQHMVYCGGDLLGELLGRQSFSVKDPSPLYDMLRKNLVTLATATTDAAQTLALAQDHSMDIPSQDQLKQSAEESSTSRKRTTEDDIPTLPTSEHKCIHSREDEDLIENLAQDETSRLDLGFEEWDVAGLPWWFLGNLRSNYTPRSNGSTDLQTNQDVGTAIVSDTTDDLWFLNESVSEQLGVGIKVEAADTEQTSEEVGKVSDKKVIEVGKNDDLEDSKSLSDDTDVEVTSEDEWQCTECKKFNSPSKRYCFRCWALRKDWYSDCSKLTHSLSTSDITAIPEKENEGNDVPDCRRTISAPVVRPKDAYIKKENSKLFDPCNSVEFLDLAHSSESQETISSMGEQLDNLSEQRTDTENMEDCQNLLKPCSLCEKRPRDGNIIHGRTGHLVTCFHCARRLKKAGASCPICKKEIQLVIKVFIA
Target sequence (Q00987 whole entry, looked up): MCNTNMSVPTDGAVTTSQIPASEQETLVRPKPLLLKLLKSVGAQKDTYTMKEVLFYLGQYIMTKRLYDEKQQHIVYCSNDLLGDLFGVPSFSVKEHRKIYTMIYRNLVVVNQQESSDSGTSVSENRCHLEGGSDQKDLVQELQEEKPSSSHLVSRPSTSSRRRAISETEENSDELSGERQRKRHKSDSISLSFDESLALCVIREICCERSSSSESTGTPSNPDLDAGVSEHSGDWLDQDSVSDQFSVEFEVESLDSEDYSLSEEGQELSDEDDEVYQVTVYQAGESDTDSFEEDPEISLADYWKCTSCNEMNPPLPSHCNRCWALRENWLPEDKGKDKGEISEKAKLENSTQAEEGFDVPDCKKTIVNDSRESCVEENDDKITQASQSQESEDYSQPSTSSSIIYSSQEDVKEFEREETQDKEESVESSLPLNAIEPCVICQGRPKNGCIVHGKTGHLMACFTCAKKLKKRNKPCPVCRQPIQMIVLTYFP
A1 inh: inhibitors of the anti-apoptotic protein A1, read as caspase activation | 330,000 tested, 0.066% active | AID 2462 | caspase activation, % (test concentration not listed) | MEF A1-2A-BIM cells, Caspase-Glo 3/7 luminescence, 3 h; percent of clofoctol response, vehicle zero;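 active means over half of replicate activation scores above 10%, or exactly half above 10 with the replicate mean above 10; inconclusive means replicate mean below 10 yet half the replicates above 10; inactive means over half of replicates below 10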
aSyn 5UTR inh: 5' untranslated region of α-synuclein, MLPCN primary screen; alpha-synuclein 5'UTR reporter, inhibitor activity; inhibition, % (tested at 7.5 µM); 300,000 tested, 0.82% active; AID 1813; in the data active means inhibition above about 60%; inconclusive means no clear call, values can overlap the other calls;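 further: H4 neuroglioblastoma cells stably carrying SNCA 5'UTR luciferase fusion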
Mdm2 MdmX conf: confirmation of human Mdm2/MdmX interaction inhibitors; shares compounds with Mdm2-MdmX inh; Mdm2-MdmX binding, luminescent assay; inhibition, % at 8 µM; 10,000 tested, 55% active; AID 489028; in the data active means inhibition above about 40%
Full FLuc ctr: full-length luciferase inhibition in Mdm2/MdmX counter-screen. AID 504607. SaOS-2 full-length luciferase counterscreen, luminescence. inhibition, % at 8 µM. 6,200 tested, 77% active. shares compounds with Mdm2-MdmX inh;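 active means mean inhibition at 8 µM reaching about 37%, which flags the compound as non-specific, limit read from the data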;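 further: p53-null SaOS-2 cells with luciferase driven by a doxycycline-inducible promoter; compound on cells about two nights before reading with doxycycline added after day one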
Large screens that a line does not name were inactive (follow-up assays come after a bar, where shown).

CCOC(=O)Nc1oc2ccccc2c(=O)c1C	none
O=C(Nc1nc(-c2ccc(-c3ccccc3)cc2)cs1)C1=COCCO1	Mdm2-MdmX inh 65.1 | Mdm2 MdmX conf 56.5 | Full FLuc ctr 41.3
CC[C@@]1(O)C(=O)OCc2c1cc1n(c2=O)Cc2cc3c(CN(C)C)c(O)ccc3nc2-1	CSC inhib 103.6, Mdm2-MdmX inh 87.8 | Mdm2 MdmX conf 87.9 | Full FLuc ctr 52.0
Cc1oc(-c2ccc(Cl)cc2)nc1CS(=O)CC(=O)NC1CCCC1 (stereo not given)	none
Fc1ccc(-c2nn(-c3ccccc3)cc2CNCc2ccccc2)cc1	A1 inh inconclusive
Cc1nc(N2CCC(C)CC2)c2oc3ccccc3c2n1	none
COc1ccc(C[C@H]2CN3C(=NC[C@@H]3Cc3ccccc3)N2C[C@H](C)NC(=O)CCC2CCCCC2)cc1	Mdm2-MdmX inh 68 (no result: CSC inhib, Beta cell apopt, A1 inh) | Mdm2 MdmX conf 48 | Full FLuc ctr 72
CC1CCC(C(C)C)C(OCC(O)CNC(C)c2ccccc2)C1 (stereo not given)	Mdm2-MdmX inh 60.5 | Mdm2 MdmX conf 45.8 | Full FLuc ctr 69.6
COc1cccc(N/C(N)=N/c2nc(CSc3ccccn3)cc(=O)[nH]2)c1	Mdm2-MdmX inh 52 | Mdm2 MdmX conf 49 | Full FLuc ctr 79
C[C@H]1[C@H](C)CC[C@]2(C(=O)O)CC[C@]3(C)C(=CC[C@@H]4[C@@]5(C)CC[C@H](O)C(C)(C)[C@@H]5CC[C@]43C)[C@H]12	Mdm2-MdmX inh 78 | Mdm2 MdmX conf inactive
COc1ccc(CCNC(=O)CCCOc2cc(=O)n(C)c3ccccc23)cc1OC	none
COC(=O)C1=C(C)N(Cc2ccccc2)C(=NCCCCO)N[C@H]1c1cccc(C(F)(F)F)c1	Mdm2-MdmX inh 52 (no result: aSyn 5UTR inh) | Mdm2 MdmX conf inactive
Cc1nsc(Nc2ccc([N+](=O)[O-])cc2)c1C#N	Mdm2-MdmX inh 79.0 | Mdm2 MdmX conf 55.1 | Full FLuc ctr 89.2
CCCCCc1ccc(OCCCC[n+]2ccccc2)c(CCCCC)c1	Beta cell apopt 87, Mdm2-MdmX inh 87 | Mdm2 MdmX conf 77 | Full FLuc ctr inactive
CCOc1ccc(NC(=O)CN(C)C(=O)CCCc2nc3ccccc3c(=O)[nH]2)cc1OCC	none
Cc1ccc(CNC(=O)COc2ccc(C(=O)c3ccc(F)cc3)cc2)cc1	Mdm2-MdmX inh 51 | Mdm2 MdmX conf 54 | Full FLuc ctr 64
COc1ccccc1C(=O)O/N=C(\N)c1ccccc1Cl	none
O=C(COc1ccccc1)Nc1cccc(-c2nn[nH]n2)c1	none (no result: Beta cell apopt)
Cc1nc2c(-c3ccc(Cl)cc3)cnn2c(N)c1-c1ccc(F)cc1	Mdm2-MdmX inh 88 | Mdm2 MdmX conf 85 | Full FLuc ctr 105
Cc1cc(Sc2nnc(N)s2)c2ccccc2n1	Mdm2-MdmX inh 50.2 (no result: Beta cell apopt) | Mdm2 MdmX conf inactive | Full FLuc ctr inactive
Cc1ccc(NC(=O)c2nc(S(=O)(=O)Cc3ccccc3)ncc2Cl)cc1	CSC inhib 104, Beta cell apopt 109, Mdm2-MdmX inh 82 | Mdm2 MdmX conf 63 | Full FLuc ctr 51
N#CC1(NC(=O)CSc2nnc3n2CCCCC3)CCCCC1	none (no result: aSyn 5UTR inh)
S=C(Nc1ccccc1)Nc1nc2ccccc2n1CCOc1ccc(Br)cc1	CSC inhib 106.9, Mdm2-MdmX inh 95.3 | Mdm2 MdmX conf inactive
CN(C)S(=O)(=O)c1ccc(NC(=O)CN2C(=O)NC(Cc3ccccc3)C2=O)cc1 (stereo not given)	none (no result: aSyn 5UTR inh)
Cc1nn(-c2ccccc2)c(C)c1C(=O)OC(C)C(=O)NC1CCCCC1 (stereo not given)	none (no result: aSyn 5UTR inh)
Cc1cc(C)c2nc(N(CCCN(C)C)C(=O)c3ccc(S(=O)(=O)N4CC(C)OC(C)C4)cc3)sc2c1 (stereo not given)	none (no result: Beta cell apopt)
CCN(CC)c1nc(-c2ccc(C(=O)NN)cc2)nc(-c2ccc(C(=O)NN)cc2)n1	none
C=CCn1c(SCc2c(C)noc2C)nc2cc(C(=O)O)ccc2c1=O	none
O=C(O)Cn1c(-c2ccccc2)cc2ccccc21	none
Cc1ccc(-c2nc3ccccc3o2)cc1NC(=S)NC(=O)/C=C/c1ccco1	Mdm2-MdmX inh 55 (no result: Beta cell apopt) | Mdm2 MdmX conf inactive
Clc1ccc(-c2nc(-c3ccccn3)no2)cc1Cl	none
Oc1cc(NCc2ccc(F)cc2)cc2cccnc12	Mdm2-MdmX inh 56 (no result: CSC inhib, aSyn 5UTR inh) | Mdm2 MdmX conf inactive
O=C(Oc1c(-c2ccccc2)c(=O)n2c3c(cccc13)CC2)c1ccccc1	none
CCN(CC)CCNc1ncnc2c1sc1nc(N3CCOCC3)c3c(c12)CC(C)(C)SC3	CSC inhib inconclusive, Beta cell apopt 103, Mdm2-MdmX inh 63 | Mdm2 MdmX conf inactive | Full FLuc ctr 54
COc1ccc(C(=O)On2c(-c3ccc(Br)cc3)nc3ccccc3c2=O)cc1	Mdm2-MdmX inh 53.8 | Mdm2 MdmX conf inactive
COc1ccccc1CC(=O)Nc1ccc(S(=O)(=O)N2CC(C)CC(C)C2)cc1 (stereo not given)	none (no result: aSyn 5UTR inh)
O=C(N/N=C/c1ccccc1Cl)c1[nH]c2ccc(Br)cc2c1-c1ccccc1	Mdm2-MdmX inh 89, aSyn 5UTR inh 71 | Mdm2 MdmX conf 75 | Full FLuc ctr 106
COc1cccc(C(=O)Nc2ccc3c(cc2=O)[C@@H](NC(C)=O)CCc2cc(OC)c(OC)c(OC)c2-3)c1	Mdm2-MdmX inh 70.7 | Mdm2 MdmX conf 65.5 | Full FLuc ctr 99.0
COc1cc(NC(=O)c2ccccc2)c(OC)cc1NC(=O)CSc1[nH]c(=O)cc(C)c1C#N	Mdm2-MdmX inh 84 | Mdm2 MdmX conf inactive
COc1ccc(C2c3[nH]c4ccccc4c3C[C@H]3C(=O)N(C4CCN(Cc5ccccc5)CC4)CC(=O)N23)cc1OC (stereo not given in full)	none
Cc1nc2cc(C)c(C)cc2s1	none (no result: CSC inhib)
COCCOC(=O)c1[nH]c2c(c1C)C(=O)CC(c1cc(OC)ccc1OC)C2 (stereo not given)	none
Cc1c(C(=O)N/N=C/c2ccc(N(C)C)cc2)[nH]c2ccc(Cl)cc12	Mdm2-MdmX inh 64.7, aSyn 5UTR inh 73.5 | Mdm2 MdmX conf 51.3 | Full FLuc ctr 69.2
CCOC(=O)c1ccc(NC(=O)Nc2ccccn2)cc1	none
